Assay results as given in ChEMBL document CHEMBL1961873, “Compounds: GSK PKIS; Assays: Nanosyn kinase panel” (2012).

Tests used:
[1] = biological target: T1, Tyrosine-protein kinase receptor TYRO3 (Homo sapiens) (UniProt Q06418); conditions: at 1 µM
T1 sequence (whole entry): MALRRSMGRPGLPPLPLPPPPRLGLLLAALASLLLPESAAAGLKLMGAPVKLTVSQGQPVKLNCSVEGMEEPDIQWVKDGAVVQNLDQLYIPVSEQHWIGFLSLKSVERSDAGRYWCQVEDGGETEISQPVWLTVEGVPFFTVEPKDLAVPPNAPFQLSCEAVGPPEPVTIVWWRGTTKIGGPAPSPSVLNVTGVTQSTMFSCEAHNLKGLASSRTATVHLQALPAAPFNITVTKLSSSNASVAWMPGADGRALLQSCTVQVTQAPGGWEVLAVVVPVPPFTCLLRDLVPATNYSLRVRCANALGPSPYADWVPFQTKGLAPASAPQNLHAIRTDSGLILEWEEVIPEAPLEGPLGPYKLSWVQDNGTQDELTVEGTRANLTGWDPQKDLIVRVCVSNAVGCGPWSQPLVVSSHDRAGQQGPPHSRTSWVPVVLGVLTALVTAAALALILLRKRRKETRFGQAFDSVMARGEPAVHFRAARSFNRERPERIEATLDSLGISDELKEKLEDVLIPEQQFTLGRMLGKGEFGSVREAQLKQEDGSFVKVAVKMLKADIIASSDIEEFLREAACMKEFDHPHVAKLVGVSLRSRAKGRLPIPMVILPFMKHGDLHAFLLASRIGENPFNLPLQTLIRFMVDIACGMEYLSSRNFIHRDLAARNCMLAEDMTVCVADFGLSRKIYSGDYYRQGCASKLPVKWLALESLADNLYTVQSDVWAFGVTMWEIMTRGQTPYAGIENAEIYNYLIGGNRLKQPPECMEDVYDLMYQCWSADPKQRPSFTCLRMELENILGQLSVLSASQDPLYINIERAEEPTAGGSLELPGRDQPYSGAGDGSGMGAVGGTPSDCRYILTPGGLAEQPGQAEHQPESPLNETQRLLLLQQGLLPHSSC

[2] = biological target: Tyrosine-protein kinase Yes (Homo sapiens) (UniProt P07947); conditions: at 0.1 µM
Chain of Tyrosine-protein kinase Yes (Homo sapiens) (P07947 2-543 limits assumed): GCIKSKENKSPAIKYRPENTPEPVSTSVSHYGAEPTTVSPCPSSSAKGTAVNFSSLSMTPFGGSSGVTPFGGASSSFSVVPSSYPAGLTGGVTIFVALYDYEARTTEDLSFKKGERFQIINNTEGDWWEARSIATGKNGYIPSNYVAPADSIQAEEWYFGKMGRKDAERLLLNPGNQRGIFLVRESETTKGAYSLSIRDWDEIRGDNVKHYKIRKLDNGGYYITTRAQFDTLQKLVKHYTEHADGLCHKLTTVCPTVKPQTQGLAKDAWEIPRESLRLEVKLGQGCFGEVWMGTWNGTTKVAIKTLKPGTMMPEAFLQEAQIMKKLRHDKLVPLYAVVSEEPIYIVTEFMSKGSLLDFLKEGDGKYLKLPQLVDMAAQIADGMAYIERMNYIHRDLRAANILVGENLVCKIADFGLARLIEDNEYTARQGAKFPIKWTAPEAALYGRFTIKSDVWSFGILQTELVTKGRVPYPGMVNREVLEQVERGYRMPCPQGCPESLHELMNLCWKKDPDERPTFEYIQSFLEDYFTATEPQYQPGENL

[3] = biological target: Tyrosine-protein kinase Yes (Homo sapiens) (UniProt P07947); conditions: at 1 µM
[4] = biological target: T2, Tyrosine-protein kinase ZAP-70 (Homo sapiens) (UniProt P43403); conditions: at 0.1 µM
T2 sequence (whole entry): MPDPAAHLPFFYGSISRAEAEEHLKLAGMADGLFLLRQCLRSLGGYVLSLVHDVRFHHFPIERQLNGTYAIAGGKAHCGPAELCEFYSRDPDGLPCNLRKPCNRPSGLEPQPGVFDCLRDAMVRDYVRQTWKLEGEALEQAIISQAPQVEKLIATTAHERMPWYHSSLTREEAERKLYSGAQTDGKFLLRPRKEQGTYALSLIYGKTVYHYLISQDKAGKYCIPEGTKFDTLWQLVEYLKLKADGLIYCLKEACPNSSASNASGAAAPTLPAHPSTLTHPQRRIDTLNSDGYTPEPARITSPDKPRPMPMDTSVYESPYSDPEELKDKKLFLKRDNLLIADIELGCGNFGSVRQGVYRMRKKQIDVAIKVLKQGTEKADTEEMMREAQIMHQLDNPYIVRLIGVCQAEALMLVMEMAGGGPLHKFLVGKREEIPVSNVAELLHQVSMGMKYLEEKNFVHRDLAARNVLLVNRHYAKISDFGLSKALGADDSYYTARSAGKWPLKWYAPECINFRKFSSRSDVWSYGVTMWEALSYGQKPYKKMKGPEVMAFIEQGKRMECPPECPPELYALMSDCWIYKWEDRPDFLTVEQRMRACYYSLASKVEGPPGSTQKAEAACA

[5] = biological target: T2, Tyrosine-protein kinase ZAP-70 (Homo sapiens); conditions: at 1 µM
[6] = biological target: Serine/threonine-protein kinase B-raf (Homo sapiens) (UniProt P15056); conditions: at 0.1 µM
Chain of Serine/threonine-protein kinase B-raf (Homo sapiens) (P15056 whole entry): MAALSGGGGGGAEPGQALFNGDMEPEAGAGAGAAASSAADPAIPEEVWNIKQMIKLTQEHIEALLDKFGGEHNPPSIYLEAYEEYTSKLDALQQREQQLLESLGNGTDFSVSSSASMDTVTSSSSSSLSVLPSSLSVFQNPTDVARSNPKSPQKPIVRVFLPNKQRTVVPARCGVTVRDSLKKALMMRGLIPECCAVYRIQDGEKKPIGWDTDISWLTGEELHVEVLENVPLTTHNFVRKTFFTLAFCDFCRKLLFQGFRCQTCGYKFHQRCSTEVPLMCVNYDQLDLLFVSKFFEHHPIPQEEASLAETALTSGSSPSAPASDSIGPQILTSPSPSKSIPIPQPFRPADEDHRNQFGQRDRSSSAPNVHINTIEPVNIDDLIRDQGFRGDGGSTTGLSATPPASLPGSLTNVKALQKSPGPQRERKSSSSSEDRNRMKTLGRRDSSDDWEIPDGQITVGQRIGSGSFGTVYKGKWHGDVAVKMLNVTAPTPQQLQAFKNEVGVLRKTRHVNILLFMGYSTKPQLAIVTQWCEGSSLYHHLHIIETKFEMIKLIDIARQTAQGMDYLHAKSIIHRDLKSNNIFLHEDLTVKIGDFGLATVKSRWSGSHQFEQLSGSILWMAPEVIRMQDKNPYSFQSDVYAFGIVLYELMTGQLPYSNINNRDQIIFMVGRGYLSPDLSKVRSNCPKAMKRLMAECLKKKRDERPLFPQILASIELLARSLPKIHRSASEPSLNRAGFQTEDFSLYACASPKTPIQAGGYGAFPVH

[7] = biological target: Serine/threonine-protein kinase B-raf (Homo sapiens) (UniProt P15056); conditions: at 1 µM
[8] = test system: Serine/threonine-protein kinase B-raf (Homo sapiens), P15056 [V600E]; conditions: at 0.1 µM
Chain of Serine/threonine-protein kinase B-raf (Homo sapiens), P15056 [V600E] (P15056 whole entry V600E): as the sequence (P15056 whole entry) above, with V600E counted along it

[9] = test system: Serine/threonine-protein kinase B-raf (Homo sapiens), P15056 [V600E]; conditions: at 1 µM
[10] = biological target: RAF proto-oncogene serine/threonine-protein kinase (Homo sapiens) (UniProt P04049); conditions: at 0.1 µM
Chain of RAF proto-oncogene serine/threonine-protein kinase (Homo sapiens) (P04049 whole entry): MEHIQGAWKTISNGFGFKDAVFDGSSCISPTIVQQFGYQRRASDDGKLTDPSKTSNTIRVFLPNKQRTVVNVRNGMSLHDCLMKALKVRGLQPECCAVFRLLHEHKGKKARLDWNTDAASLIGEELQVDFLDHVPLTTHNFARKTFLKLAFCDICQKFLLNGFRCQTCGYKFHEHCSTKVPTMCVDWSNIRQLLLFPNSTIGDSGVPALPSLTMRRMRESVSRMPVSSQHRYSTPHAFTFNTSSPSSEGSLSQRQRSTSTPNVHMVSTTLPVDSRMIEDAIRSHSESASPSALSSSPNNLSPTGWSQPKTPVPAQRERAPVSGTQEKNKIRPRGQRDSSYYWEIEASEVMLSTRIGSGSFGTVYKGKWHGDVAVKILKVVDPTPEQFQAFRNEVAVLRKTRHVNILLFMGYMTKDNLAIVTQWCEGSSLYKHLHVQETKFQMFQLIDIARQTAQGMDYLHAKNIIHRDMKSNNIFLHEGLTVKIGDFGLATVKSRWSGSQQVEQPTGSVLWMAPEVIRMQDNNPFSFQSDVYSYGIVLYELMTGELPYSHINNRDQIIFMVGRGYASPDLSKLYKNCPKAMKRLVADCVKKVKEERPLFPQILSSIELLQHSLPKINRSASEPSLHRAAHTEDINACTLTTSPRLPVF

[11] = biological target: RAF proto-oncogene serine/threonine-protein kinase (Homo sapiens) (UniProt P04049); conditions: at 1 µM
[12] = biological target: T3, Interleukin-1 receptor-associated kinase 4 (Homo sapiens) (UniProt Q9NWZ3); conditions: at 0.1 µM
T3 sequence (whole entry): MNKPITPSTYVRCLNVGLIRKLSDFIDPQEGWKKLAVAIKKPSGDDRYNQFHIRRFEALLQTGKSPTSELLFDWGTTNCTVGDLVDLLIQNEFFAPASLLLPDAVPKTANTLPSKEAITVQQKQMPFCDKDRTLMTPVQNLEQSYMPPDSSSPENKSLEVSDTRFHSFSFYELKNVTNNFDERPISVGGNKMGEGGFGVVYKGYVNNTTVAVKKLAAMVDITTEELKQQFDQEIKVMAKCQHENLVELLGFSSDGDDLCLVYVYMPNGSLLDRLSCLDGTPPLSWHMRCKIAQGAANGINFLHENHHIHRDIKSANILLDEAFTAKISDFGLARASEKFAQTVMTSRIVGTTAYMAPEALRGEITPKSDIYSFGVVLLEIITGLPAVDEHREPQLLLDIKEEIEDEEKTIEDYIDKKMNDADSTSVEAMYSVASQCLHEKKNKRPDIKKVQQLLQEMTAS

[13] = biological target: T3, Interleukin-1 receptor-associated kinase 4 (Homo sapiens); conditions: at 1 µM
[14] = biological target: Leucine-rich repeat serine/threonine-protein kinase 2 (Homo sapiens) (UniProt Q5S007); conditions: at 0.1 µM
Chain of Leucine-rich repeat serine/threonine-protein kinase 2 (Homo sapiens) (Q5S007 whole entry): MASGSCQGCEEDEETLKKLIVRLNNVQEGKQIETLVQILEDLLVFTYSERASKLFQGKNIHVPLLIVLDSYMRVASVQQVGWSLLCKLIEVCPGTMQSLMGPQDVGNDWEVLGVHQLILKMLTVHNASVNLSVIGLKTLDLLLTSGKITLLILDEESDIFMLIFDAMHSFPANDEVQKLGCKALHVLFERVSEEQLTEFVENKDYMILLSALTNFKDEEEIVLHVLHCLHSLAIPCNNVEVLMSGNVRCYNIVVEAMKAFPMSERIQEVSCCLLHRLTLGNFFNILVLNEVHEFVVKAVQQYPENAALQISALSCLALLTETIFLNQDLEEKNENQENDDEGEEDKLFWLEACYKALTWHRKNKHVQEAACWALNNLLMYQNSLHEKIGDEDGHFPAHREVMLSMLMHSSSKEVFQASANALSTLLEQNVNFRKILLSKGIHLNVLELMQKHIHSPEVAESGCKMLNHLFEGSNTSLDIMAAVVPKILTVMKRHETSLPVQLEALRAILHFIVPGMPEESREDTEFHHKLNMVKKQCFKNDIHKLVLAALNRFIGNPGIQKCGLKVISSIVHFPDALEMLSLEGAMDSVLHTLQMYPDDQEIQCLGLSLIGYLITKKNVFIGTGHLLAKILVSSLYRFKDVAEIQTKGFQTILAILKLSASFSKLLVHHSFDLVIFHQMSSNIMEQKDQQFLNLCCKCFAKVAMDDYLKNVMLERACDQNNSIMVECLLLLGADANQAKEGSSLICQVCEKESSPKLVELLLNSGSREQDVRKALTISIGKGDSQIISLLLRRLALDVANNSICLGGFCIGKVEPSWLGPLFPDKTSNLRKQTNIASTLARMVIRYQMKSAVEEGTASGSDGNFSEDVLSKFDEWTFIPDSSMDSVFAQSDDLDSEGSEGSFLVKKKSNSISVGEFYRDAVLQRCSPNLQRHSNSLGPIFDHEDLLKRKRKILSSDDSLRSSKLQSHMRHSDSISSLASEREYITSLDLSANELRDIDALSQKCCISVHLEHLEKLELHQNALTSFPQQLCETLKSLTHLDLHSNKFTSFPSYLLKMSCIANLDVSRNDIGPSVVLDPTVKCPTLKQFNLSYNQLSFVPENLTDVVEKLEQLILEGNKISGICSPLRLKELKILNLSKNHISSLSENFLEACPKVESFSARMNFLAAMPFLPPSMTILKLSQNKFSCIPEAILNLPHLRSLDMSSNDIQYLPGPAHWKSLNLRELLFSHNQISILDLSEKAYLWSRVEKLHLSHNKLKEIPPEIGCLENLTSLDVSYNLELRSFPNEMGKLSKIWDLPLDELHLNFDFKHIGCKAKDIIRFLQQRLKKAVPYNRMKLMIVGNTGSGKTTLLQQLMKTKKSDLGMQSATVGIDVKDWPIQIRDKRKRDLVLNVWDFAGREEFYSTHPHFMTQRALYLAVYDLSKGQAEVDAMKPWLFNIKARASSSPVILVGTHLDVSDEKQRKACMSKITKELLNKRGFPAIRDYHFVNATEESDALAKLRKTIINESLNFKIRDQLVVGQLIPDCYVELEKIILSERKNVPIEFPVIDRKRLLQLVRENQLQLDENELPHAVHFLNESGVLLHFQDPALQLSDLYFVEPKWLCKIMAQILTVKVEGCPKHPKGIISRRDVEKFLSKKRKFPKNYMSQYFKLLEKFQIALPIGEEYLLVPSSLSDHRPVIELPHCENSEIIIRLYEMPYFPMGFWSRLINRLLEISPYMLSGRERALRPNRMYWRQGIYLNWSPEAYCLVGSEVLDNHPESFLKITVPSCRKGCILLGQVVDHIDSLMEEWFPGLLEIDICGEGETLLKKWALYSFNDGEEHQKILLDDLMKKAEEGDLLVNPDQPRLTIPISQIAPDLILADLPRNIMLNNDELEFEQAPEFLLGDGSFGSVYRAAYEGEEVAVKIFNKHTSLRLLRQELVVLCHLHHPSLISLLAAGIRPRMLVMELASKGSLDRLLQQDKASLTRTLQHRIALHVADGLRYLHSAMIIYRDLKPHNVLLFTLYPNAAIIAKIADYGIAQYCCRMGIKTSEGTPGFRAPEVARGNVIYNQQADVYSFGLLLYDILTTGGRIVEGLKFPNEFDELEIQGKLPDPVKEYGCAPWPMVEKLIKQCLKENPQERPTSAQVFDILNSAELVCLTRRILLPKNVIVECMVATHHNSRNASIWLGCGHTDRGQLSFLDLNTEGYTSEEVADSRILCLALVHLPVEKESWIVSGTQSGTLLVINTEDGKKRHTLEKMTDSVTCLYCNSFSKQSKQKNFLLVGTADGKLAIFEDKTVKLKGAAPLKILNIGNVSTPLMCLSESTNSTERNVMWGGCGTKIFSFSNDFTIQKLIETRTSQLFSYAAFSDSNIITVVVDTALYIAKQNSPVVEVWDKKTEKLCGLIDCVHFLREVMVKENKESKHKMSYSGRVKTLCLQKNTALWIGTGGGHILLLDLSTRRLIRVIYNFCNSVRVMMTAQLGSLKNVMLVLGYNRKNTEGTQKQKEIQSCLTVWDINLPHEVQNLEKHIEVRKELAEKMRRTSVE

[15] = biological target: Leucine-rich repeat serine/threonine-protein kinase 2 (Homo sapiens) (UniProt Q5S007); conditions: at 1 µM
[16] = test system: Leucine-rich repeat serine/threonine-protein kinase 2 (Homo sapiens), Q5S007 [G2019S]; conditions: at 0.1 µM
Chain of Leucine-rich repeat serine/threonine-protein kinase 2 (Homo sapiens), Q5S007 [G2019S] (Q5S007 whole entry G2019S): as the sequence (Q5S007 whole entry) above, with G2019S counted along it

[17] = test system: Leucine-rich repeat serine/threonine-protein kinase 2 (Homo sapiens), Q5S007 [G2019S]; conditions: at 1 µM

| SMILES | inhibition [1] [%] | inhibition [2] [%] | inhibition [3] [%] | inhibition [4] [%] | inhibition [5] [%] | inhibition [6] [%] | inhibition [7] [%] | inhibition [8] [%] | inhibition [9] [%] | inhibition [10] [%] | inhibition [11] [%] | inhibition [12] [%] | inhibition [13] [%] | inhibition [14] [%] | inhibition [15] [%] | inhibition [16] [%] | inhibition [17] [%] |
| --- | --- | --- | --- | --- | --- | --- | --- | --- | --- | --- | --- | --- | --- | --- | --- | --- | --- |
| N#Cc1c(NC(=O)c2ccccc2F)sc2c1CCCC2 | -1.16 | 2.43 | -1.67 | -3.51 | 0.2 | -1.34 | -1.56 | -0.04 | 1.18 | -2.08 | -0.64 | -1.41 | -0.41 | 1.84 | 1.84 | 2.14 | 3.2 |
| COc1cc(Nc2nccc(-c3cnn4ncccc34)n2)cc(OC)c1 | 14.9 | 9.16 | 39.8 | 4.5 | 14.2 | 3.83 | 28.9 | 4.91 | 28.7 | -0.8 | 10.1 | 5.71 | 18.6 | 18.7 | 24.4 | 22.1 | 62.9 |
| FC(F)(F)c1ccc(-c2nn3ncccc3c2-c2ccnc(Nc3ccc4c(c3)OCCO4)n2)cc1 | 5.58 | 30 | 83.3 | 5.79 | 5.21 | -1.63 | -1.17 | -1.85 | -1.18 | -0.32 | -0.8 | 5.37 | 1.44 | 4.63 | 8.46 | 6.21 | 10.1 |
| c1ccc(Cc2nc3ccc(Nc4ncnc5ccccc45)cc3[nH]2)cc1 | 3.79 | 1.02 | 9.72 | 1.42 | -1.31 | 4.95 | 6.09 | 4.48 | 5.36 | 3.87 | 8.44 | -1.86 | 1.52 | 0.2 | 4.18 | 3.52 | 9.17 |
| [O-][S+]1CCN(Cc2ccc(-c3ccc4ncnc(Nc5ccc(OCc6ccccc6)c(Cl)c5)c4c3)o2)CC1 | 2.86 | 6.47 | 39.1 | -3.44 | 1.8 | 3.08 | 3.86 | 2.34 | 3.29 | -1.87 | -0.7 | 0.32 | 0.82 | 1.07 | 2.89 | 4.21 | 4.96 |
| C[C@@H](Oc1cc(-n2cnc3ccc(OC[C@@H](O)CO)cc32)sc1C(N)=O)c1ccccc1Cl | 1.84 | -2.39 | 4.27 | -0.38 | -0.42 | -1.12 | -0.85 | -2.35 | 0.01 | -4.77 | 5.77 | 1.29 | -0.05 | 3.25 | 17.3 | 5.39 | 28.7 |
| CCn1c(-c2nonc2N)nc2c(C#CC(C)(C)O)nc(OCCNC)cc21 | 3.31 | 3.64 | 3.28 | 1.77 | 1.49 | 6.22 | 7.65 | 3.6 | 3.03 | 0.76 | 0.54 | 2.16 | 3.06 | -2.14 | 0.49 | -0.46 | 2.51 |
| OCc1ccc(-c2nc(-c3ccccn3)c(-c3ccc4c(c3)OCO4)[nH]2)cc1 | 1.02 | 1.58 | -0.01 | 1.4 | 0.81 | 5.65 | 7.13 | 6.24 | 7.48 | -1.74 | -7.97 | -4.02 | 2.42 | 4.19 | 6.97 | 5.62 | 9.65 |
